According to PubChem BioAssay AID1117267 (The Scripps Research Institute Molecular Screening Center, 2014):
Among all 92,000 compounds or so, about 1,200 (1.3%) were called active.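 Rule for the calls: active = activation above the mean of all tested compounds plus 3 SD (cut at about 9.5% in these data); inactive = the rest.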 The entries come from a sample that favours actives as a whole.

Assay: compounds raising TTR promoter-driven luciferase – cell-based, luminescence, SH-SY5Y, TTR promoter Gaussia luciferase, primary screen (AID 1117267);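 note: cells exposed to compounds for one day before reading; 0% = median of all test compound wells on the plate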
Details: at 16.7 µM, hits give high values, 100% = recombinant luciferase protein wells

activation, inactive:
O=C(NCc1ccccc1)C(c1cccnc1)N(C(=O)c1csnn1)c1ccc(F)cc1 (centres undefined) 4.37%
COc1ccc2c(c1)O/C(=C\c1ccccc1O)C2=O -0.14%
N#Cc1c(N2CCCCC2)nc(N)c2c(N)nc(SCC(=O)O)cc12 0.31%
COc1ccccc1CNC(=O)C1CCN(S(=O)(=O)c2ccc3c(c2)OCCO3)CC1 0%
O=C(c1ccc(Cl)c(Cl)c1)N1CCCC1 4.23%
Nc1ccc2c(c1)C(O)c1ccc(Cl)cc1-2 (centres undefined) -0.84%
CCOC(=O)CCc1c(C)c2ccc(OCc3nn[nH]n3)c(C)c2oc1=O 3.81%
CCc1cc2c(NC(Cc3ccccc3)C(=O)O)ncnc2s1 (centres undefined) 0.89%
CCN([C@H](CO)C(C)C)S(=O)(=O)c1ccccc1Br 3.03%
Cn1c(=O)c(=O)n(C)c2cc(S(=O)(=O)NCCN3CCN(c4ccccc4F)CC3)ccc21 -0.31%
O=C(Nc1ccc(C(=O)O)cc1)/C(=C\c1ccccc1)NC(=O)c1ccc(Br)cc1 0.53%
OC(c1ccc(F)cc1)c1ncc(-c2cccc(C(F)(F)F)c2)[nH]1 (centres undefined) 1.67%
Cc1ccccc1CN1CCCCC(NC(=O)Nc2ccccc2F)C1=O (centres undefined) -2.49%
CCOC(=O)N1CCN(S(=O)(=O)c2ccc(-n3cnnn3)cc2)CC1 -1.92%
O=S(=O)(Cc1ccccc1)c1nc2ccccc2n1Cc1ccccn1 -0.52%
O=C1CCN(CCc2ccccc2)CCN1CCOc1ccccc1 0.26%
CCOC(=O)COc1ccc([N+](=O)[O-])cc1 0.43%
CCOC(=O)c1c(C)oc2ccc(OCC(=O)N(CC)CC)cc12 0.72%
O=C1CC(c2ccc3c(c2)OCO3)N=C2N(CC3CC3)C/C(=C/c3ccccc3)N12 (centres undefined) -0.26%
Cc1cn(C2CC(O)C(CO)O2)c(=O)n(CCCc2ccccc2)c1=O (centres undefined) 1.94%
COc1ccc(C(=O)N2CCCC(C(=O)c3ccccc3OC)C2)cc1OC (centres undefined) -0.18%
COC(=O)C[C@@H]1C=C[C@@H](NS(=O)(=O)c2cccc(OC)c2)[C@@H](CO)O1 2.56%
O=C(CN1C(=O)COc2ccccc21)Nc1ccc(F)cc1 2.98%
O=C(CSc1n[nH]c(-c2cccnc2)n1)Nc1ccc(Cl)cc1 -0.75%
Cc1nn(C)cc1S(=O)(=O)N1CCN(c2ccc(F)cc2)CC1 5.22%
O=C(CN1CCOCC1)Nc1c(Cl)cc(Cl)cc1Cl -1.15%
CCOc1cccc(NC(=O)C2CCCN(S(=O)(=O)c3ccc(OC)cc3)C2)c1 (centres undefined) -2.33%
O=c1ccn([C@@H]2O[C@H](CNS(=O)(=O)c3cc4ccccc4s3)[C@@H](O)[C@H]2O)c(=O)[nH]1 -0.41%
C/C(=C\C(=O)c1ccccc1)Nc1cccc(O)c1 -1.23%
COc1cccc(C2CC(c3cccs3)=NN2C(=O)CSC2=NCCS2)c1OC (centres undefined) -2.03%
COc1ccc(NC(=O)CCNC(=O)Cn2cnc3sc4c(c3c2=O)CCCC4)cc1OC -1.59%
COc1ccc(-n2ncc3c2CC(C)(C)CC3NC(=O)CCc2c(C)noc2C)cc1 (centres undefined) -1.69%
Brc1ccc(-c2csc(N/N=C/c3cccnc3)n2)cc1 -4.96%
O=C(CCC(=O)c1cccs1)NC1CCCCCC1 -2.1%
CN(C)c1ccc(NC(=O)CN2C3CCCC2CC(NC(=O)c2ccccc2)C3)cc1 (centres undefined) -2.32%
COc1ccc2[nH]c3c(=O)n(Cc4ccco4)cnc3c2c1 1.08%
COCCn1c(SCC(=O)N2CCCCCC2)nc2c(c1=O)SCC2 0.25%
Cc1ccc(-c2cc(C(F)(F)F)n3ncc(C(=O)N4CCCCC4c4cccnc4)c3n2)cc1 (centres undefined) 0.13%
C=CCN(C(=O)Nc1ccc2c(c1)nc(C)n2C)c1ccccc1 5.19%
O=C(NC1CCCC1)C1c2ccccc2OCC(=O)N1CC(F)(F)F (centres undefined) -1.49%
CC(NC(=O)CCCC1CCCCC1)c1ccc(S(N)(=O)=O)cc1 (centres undefined) -0.93%
CCOCC(=O)Nc1sc2c(c1C(=O)OCC)CCCC2 2.19%
O=C(N/N=C/c1cccnc1)c1cc2ccccc2cc1O -0.26%
CCC(C)C(=O)Nc1ccccc1N1CCN(c2ccc(F)cc2)CC1 (centres undefined) 1.32%
CCOc1c(OC)cccc1C(=O)NCC1(c2ccccc2)CCCC1 -2%
CCOc1ccc(NC(=O)CSc2nc3ccccc3c(=O)n2Cc2cccs2)cc1 0.62%

activation, active:
O=C1c2cccc(OCC(=O)N3N=C(c4cccs4)CC3c3ccc(F)cc3)c2CCN1Cc1ccccc1 (centres undefined) 11.2%
O=C(O)Cn1c(Cc2ccccc2)nc2ccccc21 20.6%
COc1ccc(S(=O)(=O)NCC(=O)NCc2cc(=O)n(C)c(=O)n2C)cc1F 53.5%
O=C(CS(=O)(=O)c1ccccc1)Nc1ccc(S(=O)(=O)Nc2ccccn2)cc1 11.2%
CC(C)NC(=O)c1ccc(Sc2ccccc2)c([N+](=O)[O-])c1 14.4%
O=C1CN(C(=O)COC(=O)C2CC(=O)N(Cc3ccco3)C2)c2ccccc2N1 (centres undefined) 12.4%
Cc1c(C#N)c(NC(=O)c2ccccc2)n(Cc2ccccc2)c1C 10.7%
Cc1cccc(N2C(=O)CC(SC(N)=Nc3ccccc3)C2=O)c1 (centres undefined) 11.1%
Cc1ccc(CN2CCCOCCS2(=O)=O)cc1 11.7%
C/C(CC(=O)Nc1ccc(N(C)C)cc1)=N\NC(=O)c1ccccc1F 15.4%
CCCCc1cc(=O)oc2cc(C)cc(OCc3nn[nH]n3)c12 23.1%
C=C1C(C(C)C)N(C)C2=NC(c3ccccc3)CC(=O)N12 (centres undefined) 11.5%
COC(=O)c1cnn2c(C(F)(F)F)cc(-c3ccco3)nc12 10.2%
